Laboratory results taken from publication PMC7862700, “An all-to-all approach to the identification of sequence-specific readers for epigenetic DNA modifications on cytosine”.

Legend:
Test in all cases: DAPPL (digital affinity profiling via proximity ligation, sequencing); 10 mM Tris-HCl pH 7.5, 50 mM NaCl, 1 mM DTT, 4% glycerol, room temperature, 30 min; GST-TFs on glutathione beads, 16-mer random dsDNA library, 0.1% formaldehyde crosslink after washing; high values mean tight binding
Conditions in all cases: protein: recombinant; tags: N-terminal GST; dsDNA, one strand shown
ERF = molecular target: T1, ERF (Homo sapiens, UniProt P50548 1-548)
T1 sequence: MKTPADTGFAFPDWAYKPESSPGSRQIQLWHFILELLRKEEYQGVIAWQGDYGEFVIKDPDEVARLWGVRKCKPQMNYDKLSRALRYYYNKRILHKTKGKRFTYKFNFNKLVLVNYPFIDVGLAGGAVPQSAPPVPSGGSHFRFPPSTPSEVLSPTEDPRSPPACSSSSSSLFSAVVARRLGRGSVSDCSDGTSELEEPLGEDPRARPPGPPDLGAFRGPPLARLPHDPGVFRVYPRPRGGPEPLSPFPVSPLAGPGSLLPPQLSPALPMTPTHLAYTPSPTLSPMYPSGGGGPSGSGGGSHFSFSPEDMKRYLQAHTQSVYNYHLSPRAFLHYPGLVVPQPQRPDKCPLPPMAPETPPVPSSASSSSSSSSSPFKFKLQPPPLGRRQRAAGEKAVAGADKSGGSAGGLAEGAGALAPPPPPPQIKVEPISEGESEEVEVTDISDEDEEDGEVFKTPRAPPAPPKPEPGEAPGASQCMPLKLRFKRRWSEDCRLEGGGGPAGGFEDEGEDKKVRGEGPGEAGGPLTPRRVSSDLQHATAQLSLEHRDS
Procedure, shortened: (§1)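 GST fusions of human transcription factors were expressed in yeast and captured with glutathione beads. Once given DNA barcodes and pooled alongside a tag-only sample, they were incubated for 30 min at room temperature with 200 nmole of a random double-stranded 16-mer DNA library in Tris/NaCl/DTT/glycerol buffer, then washed, crosslinked (0.1% formaldehyde), proximity-ligated, PCR-amplified and sequenced on an Illumina NextSeq500. The binding signal of each hexamer is its read frequency for a factor divided by its frequency for the tag-only sample.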

ETV3L = molecular target: T2, ETV3L (Homo sapiens, UniProt Q6ZN32 1-361)
T2 sequence: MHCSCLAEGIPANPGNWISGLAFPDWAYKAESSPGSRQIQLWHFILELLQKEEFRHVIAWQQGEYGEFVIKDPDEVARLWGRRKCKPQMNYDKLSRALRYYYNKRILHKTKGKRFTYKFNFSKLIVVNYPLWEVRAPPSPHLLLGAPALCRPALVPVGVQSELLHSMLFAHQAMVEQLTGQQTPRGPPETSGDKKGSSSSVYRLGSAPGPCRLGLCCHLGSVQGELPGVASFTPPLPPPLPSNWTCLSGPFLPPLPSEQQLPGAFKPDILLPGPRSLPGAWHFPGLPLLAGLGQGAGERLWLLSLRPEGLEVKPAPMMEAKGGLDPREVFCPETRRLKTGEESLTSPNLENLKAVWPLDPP
Procedure, shortened: as §1

ETS2 = molecular target: T3, ETS2 (Homo sapiens, UniProt P15036 1-469)
T3 sequence: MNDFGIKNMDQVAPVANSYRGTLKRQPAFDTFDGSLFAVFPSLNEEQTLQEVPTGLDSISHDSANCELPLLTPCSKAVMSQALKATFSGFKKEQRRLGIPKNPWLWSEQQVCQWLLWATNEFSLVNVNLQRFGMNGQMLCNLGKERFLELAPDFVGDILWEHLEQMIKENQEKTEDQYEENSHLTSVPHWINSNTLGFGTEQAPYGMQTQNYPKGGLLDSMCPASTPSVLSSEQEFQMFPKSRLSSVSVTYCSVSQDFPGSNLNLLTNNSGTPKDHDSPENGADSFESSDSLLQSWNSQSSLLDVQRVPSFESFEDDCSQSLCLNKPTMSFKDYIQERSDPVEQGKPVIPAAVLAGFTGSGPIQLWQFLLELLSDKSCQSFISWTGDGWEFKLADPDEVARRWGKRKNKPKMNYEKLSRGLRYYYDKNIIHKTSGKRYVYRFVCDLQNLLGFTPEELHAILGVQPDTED
Procedure, shortened: as §1

SPDEF = molecular target: T4, SPDEF (Homo sapiens, UniProt O95238 1-335)
T4 sequence: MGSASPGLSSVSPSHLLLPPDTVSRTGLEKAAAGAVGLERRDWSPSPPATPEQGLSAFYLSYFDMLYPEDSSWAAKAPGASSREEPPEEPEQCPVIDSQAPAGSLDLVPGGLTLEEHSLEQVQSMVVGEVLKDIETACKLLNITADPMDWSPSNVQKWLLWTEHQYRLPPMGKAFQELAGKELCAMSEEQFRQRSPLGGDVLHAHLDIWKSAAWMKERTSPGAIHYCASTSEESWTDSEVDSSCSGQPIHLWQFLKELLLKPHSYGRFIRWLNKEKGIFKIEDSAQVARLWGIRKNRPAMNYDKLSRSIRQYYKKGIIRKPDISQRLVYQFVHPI
Procedure, shortened: as §1

ETV7 = molecular target: T5, ETV7 (Homo sapiens, UniProt Q9Y603 1-341)
T5 sequence: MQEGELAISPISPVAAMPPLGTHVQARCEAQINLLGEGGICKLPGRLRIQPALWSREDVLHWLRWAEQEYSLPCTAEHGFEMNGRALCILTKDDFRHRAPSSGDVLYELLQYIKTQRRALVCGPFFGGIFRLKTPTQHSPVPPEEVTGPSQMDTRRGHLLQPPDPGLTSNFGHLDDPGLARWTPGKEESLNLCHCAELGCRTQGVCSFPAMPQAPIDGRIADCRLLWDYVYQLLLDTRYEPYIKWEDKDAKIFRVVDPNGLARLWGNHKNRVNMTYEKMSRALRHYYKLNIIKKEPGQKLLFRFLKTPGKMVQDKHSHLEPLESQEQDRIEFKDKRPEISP
Procedure, shortened: as §1

ELF5 = molecular target: T6, ELF5 (Homo sapiens, UniProt Q9UKW6-2 1-255)
T6 sequence: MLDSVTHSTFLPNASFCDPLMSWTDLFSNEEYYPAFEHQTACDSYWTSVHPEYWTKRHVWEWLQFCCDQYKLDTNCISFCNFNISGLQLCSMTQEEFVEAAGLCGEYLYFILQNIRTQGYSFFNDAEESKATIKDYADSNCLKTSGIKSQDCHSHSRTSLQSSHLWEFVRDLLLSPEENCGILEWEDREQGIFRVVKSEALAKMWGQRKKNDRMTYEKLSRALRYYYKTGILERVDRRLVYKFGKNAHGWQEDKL
Procedure, shortened: as §1

ETV3 = molecular target: T7, ETV3 (Homo sapiens, UniProt P41162-2 1-143)
T7 sequence: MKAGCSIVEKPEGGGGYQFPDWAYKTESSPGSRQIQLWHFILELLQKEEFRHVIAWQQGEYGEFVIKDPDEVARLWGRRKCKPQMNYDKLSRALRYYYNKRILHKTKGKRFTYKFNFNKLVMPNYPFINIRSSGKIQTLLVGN
Procedure, shortened: as §1

ETV6 = ETV6 (Homo sapiens, UniProt P41212 1-452)
Procedure, shortened: as §1

Chain of ETV6 (P41212 whole entry): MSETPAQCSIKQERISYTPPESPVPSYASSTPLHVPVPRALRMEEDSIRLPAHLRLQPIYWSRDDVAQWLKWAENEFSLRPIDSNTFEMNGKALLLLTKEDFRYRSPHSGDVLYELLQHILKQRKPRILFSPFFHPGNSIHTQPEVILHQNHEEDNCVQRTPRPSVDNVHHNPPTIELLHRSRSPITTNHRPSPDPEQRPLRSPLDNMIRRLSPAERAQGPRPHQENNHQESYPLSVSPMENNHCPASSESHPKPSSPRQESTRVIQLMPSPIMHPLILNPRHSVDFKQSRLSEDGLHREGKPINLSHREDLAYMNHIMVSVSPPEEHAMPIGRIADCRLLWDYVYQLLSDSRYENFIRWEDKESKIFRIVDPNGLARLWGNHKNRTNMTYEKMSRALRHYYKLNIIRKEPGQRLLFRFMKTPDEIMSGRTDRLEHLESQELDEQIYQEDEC

Sequence	binding signal (ERF)	binding signal (ETV3L)	binding signal (ETS2)	binding signal (SPDEF)	binding signal (ETV7)	binding signal (ELF5)	binding signal (ETV3)	binding signal (ETV6)
CGCGCT	1.44 fold enrichment (6-mer frequency, TF over GST control)	1.18 fold enrichment (6-mer frequency, TF over GST control)	1.25 fold enrichment (6-mer frequency, TF over GST control)	1.14 fold enrichment (6-mer frequency, TF over GST control)	1.14 fold enrichment (6-mer frequency, TF over GST control)	1.11 fold enrichment (6-mer frequency, TF over GST control)	1.17 fold enrichment (6-mer frequency, TF over GST control)	1.15 fold enrichment (6-mer frequency, TF over GST control)
CTAGTT	1.34 fold enrichment (6-mer frequency, TF over GST control)	1.23 fold enrichment (6-mer frequency, TF over GST control)	1.38 fold enrichment (6-mer frequency, TF over GST control)	1.29 fold enrichment (6-mer frequency, TF over GST control)	1.28 fold enrichment (6-mer frequency, TF over GST control)	1.22 fold enrichment (6-mer frequency, TF over GST control)	1.19 fold enrichment (6-mer frequency, TF over GST control)	1.3 fold enrichment (6-mer frequency, TF over GST control)
GTAAAT	1.18 fold enrichment (6-mer frequency, TF over GST control)	1.23 fold enrichment (6-mer frequency, TF over GST control)	1.18 fold enrichment (6-mer frequency, TF over GST control)	1.13 fold enrichment (6-mer frequency, TF over GST control)	1.2 fold enrichment (6-mer frequency, TF over GST control)	1.12 fold enrichment (6-mer frequency, TF over GST control)	1.13 fold enrichment (6-mer frequency, TF over GST control)	1.18 fold enrichment (6-mer frequency, TF over GST control)
ATAACT	1.24 fold enrichment (6-mer frequency, TF over GST control)	1.22 fold enrichment (6-mer frequency, TF over GST control)	1.27 fold enrichment (6-mer frequency, TF over GST control)	1.18 fold enrichment (6-mer frequency, TF over GST control)	1.24 fold enrichment (6-mer frequency, TF over GST control)	1.29 fold enrichment (6-mer frequency, TF over GST control)	1.34 fold enrichment (6-mer frequency, TF over GST control)	1.27 fold enrichment (6-mer frequency, TF over GST control)
ATAGAA	1.1 fold enrichment (6-mer frequency, TF over GST control)	1.1 fold enrichment (6-mer frequency, TF over GST control)	1.07 fold enrichment (6-mer frequency, TF over GST control)	1.02 fold enrichment (6-mer frequency, TF over GST control)	1.16 fold enrichment (6-mer frequency, TF over GST control)	1.04 fold enrichment (6-mer frequency, TF over GST control)	1.1 fold enrichment (6-mer frequency, TF over GST control)	1.13 fold enrichment (6-mer frequency, TF over GST control)
TAACAA	1.33 fold enrichment (6-mer frequency, TF over GST control)	1.18 fold enrichment (6-mer frequency, TF over GST control)	1.15 fold enrichment (6-mer frequency, TF over GST control)	1.14 fold enrichment (6-mer frequency, TF over GST control)	1.21 fold enrichment (6-mer frequency, TF over GST control)	1.14 fold enrichment (6-mer frequency, TF over GST control)	1.19 fold enrichment (6-mer frequency, TF over GST control)	1.15 fold enrichment (6-mer frequency, TF over GST control)
TTTCCC	1.57 fold enrichment (6-mer frequency, TF over GST control)	1.7 fold enrichment (6-mer frequency, TF over GST control)	1.71 fold enrichment (6-mer frequency, TF over GST control)	1.45 fold enrichment (6-mer frequency, TF over GST control)	1.65 fold enrichment (6-mer frequency, TF over GST control)	2.51 fold enrichment (6-mer frequency, TF over GST control)	1.75 fold enrichment (6-mer frequency, TF over GST control)	1.97 fold enrichment (6-mer frequency, TF over GST control)
